Experimental data from the supplement of paper PMC8728848.
Only a selection was taken, and the strongest signals are over-represented in it overall.

How the values were obtained:
Test in all cases: glycan array binding signal (z-score within array); higher = stronger binding
Conditions in all cases: glycan notation: IUPAC condensed, linker removed
[1] = biological target: Fuc(a1-2)Gal(b1-3)GalNAc(b1-4)[Neu5Ac(a2-3)]Gal(b1-4)Glc
Summary of the method: (§1)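 From the Consortium for Functional Glycomics database, 3228 arrays were curated, keeping only those whose protein sequence was available. Binding is given as a within-array Z-score averaged across arrays sharing a protein sequence and across linkers. Negative Z-scores can be read as non-binding.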

[2] = biological target: Fuc(a1-2)[Gal(a1-3)]Gal(b1-3)GlcNAc
Summary of the method: as §1

[3] = biological target: Fuc(a1-2)[GalNAc(a1-4)]Gal(b1-4)GlcNAc
Summary of the method: as §1

Fuc(a1-4)GlcNAc = biological target: Fuc(a1-4)GlcNAc
Summary of the method: as §1

Gal(a1-3)Gal(b1-4)GlcNAc = biological target: Gal(a1-3)Gal(b1-4)GlcNAc
Summary of the method: as §1

[4] = biological target: Gal(b1-3)[Fuc(a1-4)]GlcNAc
Summary of the method: as §1

[5] = biological target: Gal(b1-3)[Fuc(a1-4)]GlcNAc(b1-3)Gal(b1-4)[Fuc(a1-3)]GlcNAc
Summary of the method: as §1

Gal3S(b1-3)GalNAc = biological target: Gal3S(b1-3)GalNAc
Summary of the method: as §1

GalNAc(a1-3)Gal = biological target: GalNAc(a1-3)Gal
Summary of the method: as §1

GalNAc(a1-3)GalNAc = biological target: GalNAc(a1-3)GalNAc
Summary of the method: as §1

[6] = biological target: GalNAc(b1-3)Gal(a1-4)Gal(b1-4)GlcNAc
Summary of the method: as §1

GlcA(b1-6)Gal = biological target: GlcA(b1-6)Gal
Summary of the method: as §1

GlcNAc(b1-3)Gal(b1-4)Glc = biological target: GlcNAc(b1-3)Gal(b1-4)Glc
Summary of the method: as §1

Man(a1-2)Man(a1-3)Man = biological target: Man(a1-2)Man(a1-3)Man
Summary of the method: as §1

[7] = biological target: Man(a1-2)Man(a1-3)[Man(a1-2)Man(a1-6)]Man(a1-6)[Man(a1-3)[Man(a1-6)]Man(a1-6)]Man(b1-4)GlcNAc(b1-4)GlcNAc
Summary of the method: as §1

[8] = biological target: Neu5Ac(a2-3)Gal(b1-3)[Neu5Ac(a2-3)Gal(b1-4)]GlcNAc
Summary of the method: as §1

[9] = biological target: Neu5Ac(a2-3)Gal(b1-4)GlcNAc(b1-3)Gal(b1-4)GlcNAc(b1-3)Gal(b1-4)GlcNAc
Summary of the method: as §1

[10] = biological target: Neu5Ac(a2-3)Gal(b1-4)GlcNAc6S
Summary of the method: as §1

[11] = biological target: Neu5Ac(a2-3)Gal(b1-4)[Fuc(a1-3)]GlcNAc(b1-3)Gal(b1-4)GlcNAc
Summary of the method: as §1

[12] = biological target: Neu5Ac(a2-6)Gal(b1-4)GlcNAc(b1-2)Man(a1-3)[Neu5Ac(a2-6)Gal(b1-4)GlcNAc(b1-2)Man(a1-6)]Man(b1-4)GlcNAc(b1-4)GlcNAc
Summary of the method: as §1

[13] = biological target: Neu5Ac(a2-6)GalNAc(b1-4)GlcNAc
Summary of the method: as §1

[14] = biological target: Neu5Gc(a2-3)Gal(b1-3)[Fuc(a1-4)]GlcNAc
Summary of the method: as §1

Neu5Gc(a2-3)Gal(b1-4)Glc = biological target: Neu5Gc(a2-3)Gal(b1-4)Glc
Summary of the method: as §1

Neu5Gc(a2-6)GalNAc = biological target: Neu5Gc(a2-6)GalNAc
Summary of the method: as §1

B1: M6PR (Bos taurus), P11456 (protein)
chain: MMSPLHSSWRTGLLLLLLFSVAVRESWQTEEKTCDLVGEKGKESEKELALLKRLTPLFNKSFESTVGQSPDMYSYVFRVCREAGNHSSGAGLVQINKSNGKETVVGRFNETQIFNGSNWIMLIYKGGDEYDNHCGREQRRAVVMISCNRHTLADNFN
glycan array binding signal (z-score) [1]: 2.76 | glycan array binding signal (z-score) [2]: -0.012 | glycan array binding signal (z-score) [3]: -0.255 | glycan array binding signal (z-score) (Fuc(a1-4)GlcNAc): -0.026 | glycan array binding signal (z-score) (Gal(a1-3)Gal(b1-4)GlcNAc): -0.036 | glycan array binding signal (z-score) [4]: -0.132 | glycan array binding signal (z-score) [5]: 0.169 | glycan array binding signal (z-score) (Gal3S(b1-3)GalNAc): -0.095 | glycan array binding signal (z-score) (GalNAc(a1-3)Gal): 1.42 | glycan array binding signal (z-score) (GalNAc(a1-3)GalNAc): 0.045 | glycan array binding signal (z-score) [6]: 0.285 | glycan array binding signal (z-score) (GlcA(b1-6)Gal): -0.256 | glycan array binding signal (z-score) (GlcNAc(b1-3)Gal(b1-4)Glc): 1.12 | glycan array binding signal (z-score) (Man(a1-2)Man(a1-3)Man): -0.287 | glycan array binding signal (z-score) [7]: 3.23 | glycan array binding signal (z-score) [8]: -0.269 | glycan array binding signal (z-score) [9]: -0.446 | glycan array binding signal (z-score) [10]: -0.267 | glycan array binding signal (z-score) [11]: 0.517 | glycan array binding signal (z-score) [12]: -0.279 | glycan array binding signal (z-score) [13]: 0.219 | glycan array binding signal (z-score) [14]: -0.343 | glycan array binding signal (z-score) (Neu5Gc(a2-3)Gal(b1-4)Glc): -0.187 | glycan array binding signal (z-score) (Neu5Gc(a2-6)GalNAc): 1.03
